# Where “and” joins values, the source holds several entries; their conditions need not be identical. Equal values may be shown once. Values without a mark were called inactive. Results filed as inconclusive are left out. Entries that show only a call come without a potency. Calls of active or inactive are those of the source. Unless noted, the call rests on the fitted dose curve; in most records, active means well fitted curve in the direction sought with a large enough effect; inconclusive means small, poorly fitted or top-dose-only effect, or another doubt; inactive means no such curve, though single readings can be large; an effect the other way counts as inactive or inconclusive.
# Key:
# [1] = biological target: Cytochrome P450 2D6 (Homo sapiens) (UniProt P10635); experiment: Cytochrome P450 family 2 subfamily D member 6 (CYP2D6) small molecule antagonists: luciferase biochemical (cell-free) qHTS assay (AID 1645840; active means well fitted curve in the direction sought with a large enough effect in the repeat runs; an effect the other way counts as inactive or inconclusive; further: nearly all actives have a fitted effect of over 55% in size; further: potency means the concentration at half of the fitted maximal effect; on activity change, negative = inhibition: series mostly up to about 57 µM)
# How it was run: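 P450-Glo luminescent screen: recombinant CYP2D6 enzyme–proluciferin substrate mix preincubated with compound 10 min at room temperature, then NADPH regeneration added for 1 h at room temperature. Detection reagent added for 20 min; luciferin light read as relative luminescence units.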
# [2] = Primary qHTS for small molecule stabilizers of the endoplasmic reticulum resident proteome: Secreted ER Calcium Modulated Protein (SERCaMP) assay (AID 1508630)
# How it was run: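 GLuc-SERCaMP-expressing SH-SY5Y cells, pretreated 16 h with compound, are challenged with thapsigargin to empty ER calcium stores; after 4 h, coelenterazine is added directly to the medium and luminescence is imaged.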
# [3] = Primary qHTS for inhibitors of La Crosse Virus (LACV) - induced cell death in SH-SY5Y cells (AID 1508616);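 further: top concentration of the series differs between compounds; higher means more rescue of cells from virus-induced death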
# How it was run: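 Readout was luminescence from ATPLite 1step added after a 6-day LACV infection (0.01 MOI) of SH-SY5Y cells that had received pin-transferred compound 24 hr after seeding.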
# [4] = A High-Content qHTS Against Drug Library for the Identification of Small Molecules that Inhibit DYT1 Early Onset Primary Dystonia-Associated Cell Pathology (AID 1645839; calls by dose curve; further: series mostly up to about 46 µM)
# How it was run: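 Flp-In T-REx 293 cells with tetracycline-inducible EGFP-delE hTOR1A (WT EGFP-hTOR1A as reference), 800 cells/well; compound added with tetracycline, 48 h at 37 C. Fixed, permeabilized cells imaged; %pathology (punctate TorsinA) primary, cell count counterscreen.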
# [5] = biological target: Cytochrome P450 2C9 (Homo sapiens) (UniProt P11712); experiment: Cytochrome P450 family 2 subfamily C member 9 (CYP2C9) small molecule antagonists: luciferase biochemical (cell-free) qHTS assay (AID 1645842; active means well fitted curve in the direction sought with a large enough effect in the repeat runs; an effect the other way counts as inactive or inconclusive; further: nearly all actives have a fitted effect of over 55% in size; further: potency means the concentration at half of the fitted maximal effect; on activity change, negative = inhibition: series mostly up to about 57 µM)
# How it was run: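 Luminescence, after 20 min with luciferin detection reagent, reflected CYP2C9 turnover during a 1 h NADPH-driven reaction at 37C. Enzyme-substrate mix contained 0.4% bovine serum albumin and was preincubated with compound 10 min at room temperature.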
# [6] = Primary qHTS for inhibitors of nuclear receptor binding SET domain protein 2 (NSD2) in an isogenic RCH-ACV NSD2 p.E1099K mutant (9B) (AID 1645876); further: nearly all actives have a fitted effect of over 70% in size; further: potency means the concentration at half of the fitted maximal effect
# [7] = Primary qHTS for inhibitors of nuclear receptor binding SET domain protein 2 (NSD2) in an RCH-ACV wild type WT cells (2C) (AID 1645877); further: nearly all actives have a fitted effect of over 70% in size; further: potency means the concentration at half of the fitted maximal effect
# [8] = biological target: Calcium and integrin-binding protein 1 (Homo sapiens) (UniProt Q99828); experiment: Primary qHTS for Identification of Calcium Integrin Binding Protein 1 (CIB1) Competitor (AID 1508620);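 further: GST tagged CIB1 binding a fluorescein labelled alphaIIb integrin peptide tracer; top concentration of the series differs between compounds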
# How it was run: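 Fluorescence polarization competition: GST-tagged CIB1 (1 uM final) preincubated with compound 15 min at room temperature, then FITC-labelled alphaIIb peptide (100 nM final) added. After 15 min at room temperature, polarization read at Ex 480/Em 540.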
# [9] = Validation qHTS assay for inhibitors of Activation Induced Cytidine Deaminase (AID): UDG Counterscreen signal (AID 1347427)
# How it was run: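 Counterscreen read of UDG activity (2 U/mL, 4/3x) in the FRET deamination format with AID (1 uM, 4/3x), DJC20/DJC23 substrates (250 nM, 4x), 4 h at room temperature. NaOH stop, fluorescence at 560 ex/665 em.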
# [10] = biological target: Single-stranded DNA cytosine deaminase (Homo sapiens) (UniProt Q9GZX7); experiment: Validation qHTS assay for inhibitors of Activation Induced Cytidine Deaminase (AID): AID signal (AID 1347429)
# How it was run: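 In this coupled qHTS, AID deaminates a FRET-labelled ssDNA substrate in the presence of UDG over 4 hr at room temperature. Compounds span up to 114 uM final.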
# [11] = biological target: Calcium and integrin-binding protein 1 (Homo sapiens) (UniProt Q99828); experiment: Validation qHTS for Identification of Calcium Integrin Binding protein 1 (CIB1) Competitor (AID 1508618)
# How it was run: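 CIB1-GST (1 uM final) incubated 15 min at room temperature with compounds (up to 114 uM), then FITC-labelled alphaIIb peptide (100 nM) added. FP read (Ex 480/Em 540) after 15 min, pH 7.4 buffer containing 5 mM CaCl2.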
# Papain (Carica papaya) = Papain (Carica papaya) (UniProt P00784); experiment: Primary qHTS assay for inhibitors of the protease papain (AID 1645873);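 further: papain turnover of Z-FR-AMC read as the AMC fluorescence gain over 10 min; series mostly up to about 50 µM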
# [12] = biological target: Rap guanine nucleotide exchange factor 3 (Homo sapiens) (UniProt O95398); experiment: Confirmatory qHTS for antagonist of cAMP-regulated guanine nucleotide exchange factor 3 (EPAC1) (AID 1645880); further: nearly all actives have a fitted effect of over 55% in size
# How it was run: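 Nucleotide exchange uses 100 nM EPAC1, 250 nM RAP1B-BODIPY-GDP and 50 uM GDP, with compounds in a concentration-titration series. After 5 min at room temperature, fluorescence (480 nm ex/540 nm em) is read every 5 min for 30 min. Data are normalized to control ATA and DMSO.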
# [13] = biological target: Rap guanine nucleotide exchange factor 3 (Homo sapiens) (UniProt O95398); experiment: Confirmatory qHTS for agonist of cAMP-regulated guanine nucleotide exchange factor 3 (EPAC1) (AID 1645881);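 further: EPAC1 catalysed release of BODIPY-GDP from Rap1B seen as fluorescence loss; nearly all actives have a fitted effect of over 75% in size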
# [14] = Counterscreen qHTS for small molecule stabilizers of the endoplasmic reticulum resident proteome: GLuc-NoTag assay (AID 1508627);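 further: SH-SY5Y cells given compound then 100 nM thapsigargin to empty ER calcium; series mostly up to about 76 µM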
# How it was run: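 SH-SY5Y cells stably expressing constitutively secreted GLuc without SERCaMP tag, exposed to compound for 19 hr, then to 100 nM thapsigargin for 4 hr at 37C. Medium luciferase was read by coelenterazine luminescence without lysis.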
# [15] = Confirmatory qHTS for small molecule stabilizers of the endoplasmic reticulum resident proteome: Secreted ER Calcium Modulated Protein (SERCaMP) assay (AID 1508628); further: nearly all actives have a fitted effect of over 40% in size; further: potency means the concentration at half of the fitted maximal effect
# How it was run: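 We seeded SH-SY5Y-GLuc-SERCaMP cells, added compounds (three concentrations in the primary run, eleven up to 76.6 uM in confirmation), incubated 16 h, depleted ER calcium with thapsigargin, and read luciferase 4 h later.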
# [16] = Cell Viability qHTS for small molecule stabilizers of the endoplasmic reticulum resident proteome (AID 1508629); conditions: cell viability counter-screen, 100 nM thapsigargin for final 4 h;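 further: human SH-SY5Y neuroblastoma cells carrying the GLuc-SERCaMP reporter; compound exposure about 46 h in total before the viability read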
# [17] = biological target: N-terminal Xaa-Pro-Lys N-methyltransferase 1 (Homo sapiens) (UniProt Q9BV86); experiment: Confirmatory qHTS for Inhibitors of N-terminal methyltransferase 1 (NTMT1): MTaseGlo Assay (AID 1645874);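 further: luminescence from SAH made as NTMT1 methylates SPKRIA peptide using SAM; series mostly up to about 100 µM; nearly all actives have a fitted effect of over 65% in size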
# How it was run: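 qHTS format: NTMT1 125 nM, SAM 100 uM, peptide SPKRIA 1 uM final; 15 min compound preincubation, 30 min reaction at room temperature. MTase-Glo luminescence.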
# Rap guanine nucleotide exchange factor 3 (Homo sapiens), sequence (O95398 whole entry, looked up): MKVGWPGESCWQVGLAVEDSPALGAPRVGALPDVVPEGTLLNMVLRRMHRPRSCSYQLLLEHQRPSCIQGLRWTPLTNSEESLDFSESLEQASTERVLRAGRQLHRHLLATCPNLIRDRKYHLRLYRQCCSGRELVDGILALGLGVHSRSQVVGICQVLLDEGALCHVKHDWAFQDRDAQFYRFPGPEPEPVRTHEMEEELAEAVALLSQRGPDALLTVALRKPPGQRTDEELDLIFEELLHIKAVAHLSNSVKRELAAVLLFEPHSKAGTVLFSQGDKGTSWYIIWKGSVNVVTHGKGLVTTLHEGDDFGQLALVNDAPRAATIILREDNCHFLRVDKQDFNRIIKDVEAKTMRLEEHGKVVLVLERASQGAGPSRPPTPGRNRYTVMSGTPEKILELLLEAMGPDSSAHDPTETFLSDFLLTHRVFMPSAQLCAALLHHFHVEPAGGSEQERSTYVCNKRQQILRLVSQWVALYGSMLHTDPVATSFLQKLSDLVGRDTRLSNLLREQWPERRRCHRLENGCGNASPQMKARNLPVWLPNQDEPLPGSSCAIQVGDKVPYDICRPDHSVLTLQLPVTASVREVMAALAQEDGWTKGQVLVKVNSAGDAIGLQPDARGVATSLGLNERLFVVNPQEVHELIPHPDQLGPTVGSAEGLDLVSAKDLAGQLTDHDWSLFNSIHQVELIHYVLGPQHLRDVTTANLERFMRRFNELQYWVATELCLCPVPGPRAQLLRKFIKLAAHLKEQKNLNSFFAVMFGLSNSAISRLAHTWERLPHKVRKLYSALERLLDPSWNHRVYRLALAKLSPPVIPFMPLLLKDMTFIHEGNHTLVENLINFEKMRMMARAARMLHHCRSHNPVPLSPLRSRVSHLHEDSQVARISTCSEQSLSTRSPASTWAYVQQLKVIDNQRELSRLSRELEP
# Calcium and integrin-binding protein 1 (Homo sapiens), sequence (Q99828 whole entry, looked up): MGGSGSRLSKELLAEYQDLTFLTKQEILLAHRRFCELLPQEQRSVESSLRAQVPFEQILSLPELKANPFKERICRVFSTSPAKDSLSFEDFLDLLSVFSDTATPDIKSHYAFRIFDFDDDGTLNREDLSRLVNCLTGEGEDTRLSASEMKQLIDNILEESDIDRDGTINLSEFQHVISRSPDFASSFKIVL
# Cytochrome P450 2C9 (Homo sapiens), sequence (P11712 whole entry, looked up): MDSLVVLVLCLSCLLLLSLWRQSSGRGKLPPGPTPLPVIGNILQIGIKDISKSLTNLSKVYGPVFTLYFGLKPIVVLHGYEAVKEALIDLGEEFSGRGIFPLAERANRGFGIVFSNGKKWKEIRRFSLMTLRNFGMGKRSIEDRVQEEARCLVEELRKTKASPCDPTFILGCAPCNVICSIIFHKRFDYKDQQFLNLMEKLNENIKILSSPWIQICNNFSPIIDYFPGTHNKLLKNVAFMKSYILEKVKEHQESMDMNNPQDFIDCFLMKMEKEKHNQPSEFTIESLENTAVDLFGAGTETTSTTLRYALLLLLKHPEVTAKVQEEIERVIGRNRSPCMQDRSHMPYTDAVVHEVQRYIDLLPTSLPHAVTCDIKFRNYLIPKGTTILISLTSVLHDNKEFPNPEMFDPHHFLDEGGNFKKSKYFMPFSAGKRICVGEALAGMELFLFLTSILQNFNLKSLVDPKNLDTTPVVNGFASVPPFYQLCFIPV
# Cytochrome P450 2D6 (Homo sapiens), sequence (P10635 whole entry, looked up): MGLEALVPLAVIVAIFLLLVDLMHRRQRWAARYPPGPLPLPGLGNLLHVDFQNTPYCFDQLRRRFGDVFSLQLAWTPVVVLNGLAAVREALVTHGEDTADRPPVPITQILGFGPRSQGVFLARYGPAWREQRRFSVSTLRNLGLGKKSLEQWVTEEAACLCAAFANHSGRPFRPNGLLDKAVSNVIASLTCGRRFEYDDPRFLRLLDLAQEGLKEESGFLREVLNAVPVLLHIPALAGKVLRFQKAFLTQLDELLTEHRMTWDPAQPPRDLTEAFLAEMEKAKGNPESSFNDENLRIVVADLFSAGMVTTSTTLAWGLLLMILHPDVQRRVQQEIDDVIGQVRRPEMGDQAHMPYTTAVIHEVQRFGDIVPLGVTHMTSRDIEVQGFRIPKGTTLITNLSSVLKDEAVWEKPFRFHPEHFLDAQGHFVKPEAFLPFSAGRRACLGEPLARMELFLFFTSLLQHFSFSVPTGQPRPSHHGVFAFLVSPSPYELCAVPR
# Papain (Carica papaya), sequence (P00784 whole entry, looked up): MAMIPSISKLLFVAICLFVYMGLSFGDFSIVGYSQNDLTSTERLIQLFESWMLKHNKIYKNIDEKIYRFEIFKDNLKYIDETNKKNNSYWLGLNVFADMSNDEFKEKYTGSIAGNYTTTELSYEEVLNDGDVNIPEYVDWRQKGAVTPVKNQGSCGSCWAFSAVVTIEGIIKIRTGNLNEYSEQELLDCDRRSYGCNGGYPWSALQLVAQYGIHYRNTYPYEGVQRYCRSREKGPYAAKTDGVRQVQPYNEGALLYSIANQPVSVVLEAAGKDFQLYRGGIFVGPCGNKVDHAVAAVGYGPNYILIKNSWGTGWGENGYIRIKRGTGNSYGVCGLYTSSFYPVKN
# Single-stranded DNA cytosine deaminase (Homo sapiens), sequence (Q9GZX7 whole entry, looked up): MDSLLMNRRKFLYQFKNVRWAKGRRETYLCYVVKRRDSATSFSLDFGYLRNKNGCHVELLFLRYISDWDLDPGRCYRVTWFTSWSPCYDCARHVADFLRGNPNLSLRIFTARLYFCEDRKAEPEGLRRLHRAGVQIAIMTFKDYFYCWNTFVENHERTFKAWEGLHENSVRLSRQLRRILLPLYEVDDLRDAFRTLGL
# N-terminal Xaa-Pro-Lys N-methyltransferase 1 (Homo sapiens), sequence (Q9BV86 whole entry, looked up): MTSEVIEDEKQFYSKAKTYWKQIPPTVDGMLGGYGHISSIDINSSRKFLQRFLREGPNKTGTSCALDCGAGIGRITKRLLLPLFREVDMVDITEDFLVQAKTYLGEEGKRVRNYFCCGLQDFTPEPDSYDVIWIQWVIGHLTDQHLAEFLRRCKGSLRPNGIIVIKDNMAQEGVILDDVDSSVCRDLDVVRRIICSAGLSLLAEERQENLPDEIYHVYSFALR
compound,measurement,setting,value
CC(C)=CCC/C(C)=C/CC/C(C)=C/CC/C=C(\C)CC/C=C(\C)CCC=C(C)C,Potency,[1],inactive
CCC(C)[C@@H](N)C(=O)O (stereo partly specified),outcome,[2],inactive
CC(=O)Oc1cccc2c1C(=O)c1c(OC(C)=O)cc(C(=O)O)cc1C2=O,outcome,[3],inactive
same,outcome,[2],inactive
same,outcome,[4],inactive
same,Potency,[5],inactive
same,Potency,[6],inactive
same,Potency,[7],inactive
CCN(CC)CCOCCOC(=O)C(CC)(CC)c1ccccc1,Potency,[8],inactive
same,Potency,[1],3.01 µM (active)
Oc1ccc(/C=C/c2cc(O)cc(O)c2)cc1,outcome,[9],inactive
same,outcome,[10],inactive
same,outcome,[3],inactive
same,outcome,[11],inactive
same,Potency,[8],inactive
same,outcome,[2],inactive
same,outcome,Papain (Carica papaya),inactive
same,Potency,[6],9.34 µM (active)
same,Potency,[7],18.8 µM (active) and 11.8 µM (active)
same,outcome,[12],inactive
same,outcome,[13],inactive
N[C@H](CC(=O)O)C(=O)O,outcome,[2],inactive
O=C(OCc1ccccc1)c1ccc(O)cc1,outcome,[3],inactive
same,Potency,[8],inactive
same,outcome,[4],inactive
O=C(OCc1ccccc1)c1cccnc1,Potency,[1],inactive
NC(=O)c1ccc[n+]([C@@H]2O[C@H](COP(=O)([O-])OP(=O)(O)OC[C@H]3O[C@@H](n4cnc5c(N)ncnc54)[C@H](O)[C@@H]3O)[C@@H](O)[C@H]2O)c1,outcome,[2],inactive
O=C(O)Cc1cc(I)c(Oc2ccc(O)c(I)c2)c(I)c1,Potency,[8],inactive
same,outcome,[2],inactive
same,Potency,[6],20.5 µM (active)
C[C@@](Cc1ccc(O)c(O)c1)(NN)C(=O)O,outcome,[14],inactive
same,Potency,[15],inactive
same,max response,[16],-4.61%
same,Potency,[1],inactive
CC(C)(C)c1ccc(CN2CCN(C(c3ccccc3)c3ccc(Cl)cc3)CC2)cc1 (stereo unspecified),Potency,[8],inactive
same,Potency,[1],inactive
same,Potency,[5],inactive
same,Potency,[7],inactive
C/C(=C\C(=O)OCCCCCCCCC(=O)O)C[C@@H]1OC[C@H](C[C@@H]2O[C@H]2[C@@H](C)[C@H](C)O)[C@@H](O)[C@H]1O,Potency,[8],inactive
CN1C(=O)OC(C)(C)C1=O,Potency,[1],inactive
CC/C=C\C/C=C\C/C=C\CCCCCCCC(=O)O,"activity change, negative = inhibition",[2],-26.6% [at 3.88 µM]
C[C@H]1O[C@@H](O[C@H]2[C@@H](O)C[C@H](O[C@H]3[C@@H](O)C[C@H](O[C@H]4CC[C@@]5(C)[C@H](CC[C@@H]6[C@@H]5C[C@@H](O)[C@]5(C)[C@@H](C7=CC(=O)OC7)CC[C@]65O)C4)O[C@@H]3C)O[C@@H]2C)C[C@H](O)[C@@H]1O,Potency,[8],inactive
same,Potency,[1],inactive
same,Potency,[5],inactive
same,Potency,[6],40.9 nM (active) and 66.1 nM (active)
same,Potency,[7],51.5 nM (active) and 118 nM (active)
C=C1CC[C@H](O)CC1=C/C=C1\CCC[C@]2(C)[C@@H]([C@H](C)/C=C/[C@H](C)C(C)C)CC[C@@H]12,Potency,[8],inactive
same,Potency,[1],inactive
same,Potency,[5],16.9 µM (active)
same,Potency,[7],20.5 µM (active)
CC/C=C\C/C=C\C/C=C\C/C=C\C/C=C\C/C=C\CCC(=O)O,outcome,[2],inactive
O=C(O)c1ccc(NC2OC[C@@H](O)[C@H](O)[C@H]2O)cc1 (stereo partly specified),outcome,[2],inactive
C=C1[C@H](CO)[C@@H](O)C[C@@H]1n1cnc2c(=O)[nH]c(N)nc21,Potency,[8],inactive
same,Potency,[1],inactive
same,Potency,[5],inactive
same,Potency,[6],inactive
same,Potency,[7],inactive
C[C@]12CC[C@@H]3c4ccc(OC(=O)c5ccccc5)cc4CC[C@H]3[C@@H]1CC[C@@H]2O,Potency,[8],inactive
same,Potency,[1],inactive
same,Potency,[7],inactive
O=C(O)CCC(=O)c1ccc(-c2ccccc2)cc1,outcome,[3],inactive
same,Potency,[8],inactive
same,outcome,[4],inactive
same,Potency,[5],inactive
same,Potency,[6],inactive
same,Potency,[7],inactive
COc1ccc(C[C@H](C)NC[C@@H](O)c2ccc(O)c(NC=O)c2)cc1,Potency,[8],inactive
COc1cc(C)c(/C=C/C(C)=C/C=C/C(C)=C/C(=O)O)c(C)c1C,outcome,[2],inactive
same,outcome,[17],inactive
same,Potency,[7],18.6 µM (active)
O=C1CCC(c2ccccc2)(C2CCN(Cc3ccccc3)CC2)C(=O)N1 (stereo unspecified),outcome,[2],inactive
CC1CC(OC(=O)C(O)c2ccccc2)CC(C)(C)C1 (stereo unspecified),Potency,[8],inactive
same,outcome,[12],inactive
same,outcome,[13],inactive
O=C(O)CCC/C=C\C[C@@H]1[C@@H](/C=C/[C@@H](O)COc2cccc(Cl)c2)[C@H](O)C[C@@H]1O,"activity change, negative = inhibition",[2],-16.6% [at 3.88 µM]
Nc1ccc(N=Nc2ccccc2)c(N)n1,outcome,[3],inactive
same,outcome,[2],inactive
same,Potency,[1],17.4 µM (active)
same,Potency,[5],13.8 µM (active)
O=C(O)Cc1nn(Cc2ccc(Br)cc2F)c(=O)c2ccccc12,outcome,[2],inactive
N#Cc1ccc2c(c1)N(CCCN1CCC(O)CC1)c1ccccc1S2,outcome,[2],inactive
CNC(=O)[C@H](Cc1c[nH]c2ccccc12)NC(=O)[C@@H](CC(=O)NO)CC(C)C,outcome,[2],inactive
same,Potency,[6],inactive
COc1ccc2nc(NC(=O)Nc3ccccc3)sc2c1,outcome,[3],inactive
same,Potency,[8],inactive
same,outcome,[2],inactive
same,outcome,[4],inactive
same,Potency,[1],inactive
same,Potency,[5],13.8 µM (active)
CO[C@H]1C[C@@H]2CC[C@@H](C)[C@@](O)(O2)C(=O)C(=O)N2CCCC[C@H]2C(=O)O[C@H]([C@H](C)C[C@@H]2CC[C@@H](OC(=O)C(C)(CO)CO)[C@H](OC)C2)CC(=O)[C@H](C)/C=C(\C)[C@@H](O)[C@@H](OC)C(=O)[C@H](C)C[C@H](C)/C=C/C=C/C=C/1C,Potency,[8],inactive
same,Potency,[6],0.204 µM (active)
same,Potency,[7],0.574 µM (active)
CCCCC[C@H](O)/C=C/[C@H]1[C@H](O)CC(=O)[C@@H]1CCCCCCC(=O)O,"activity change, negative = inhibition",[2],-7.33% [at 3.88 µM]
same,Potency,[6],0.0661 µM (active)
same,Potency,[7],20.9 µM (active)
Cc1cc(-c2ccc(N=Nc3ccc4c(S(=O)(=O)O)cc(S(=O)(=O)O)c(N)c4c3O)c(C)c2)ccc1N=Nc1ccc2c(S(=O)(=O)O)cc(S(=O)(=O)O)c(N)c2c1O,Potency,[15],31.6 µM (active)

# From PubChem BioAssay (NCATS)
